# The antibiotic and cytotoxicity screens of Wong et al. (2023)
# Among all 39,000 compounds or so, about 1,500 (3.8%) were called active. The sample holds actives, similar compounds and a random draw of the others, so the mix is not that of the screen.
# Test system: HSkMC (human skeletal muscle cells)
# Assay: cytotoxicity call (relative viability < 0.9)
# Conditions: 10 µM
row,Structure (SMILES),cytotoxicity call
1,CC(C)CC#Cc1cnc2c(c1)C(=O)N([C@@H](C)CO)C[C@@H](C)[C@@H](CN(C)S(=O)(=O)c1cn(C)cn1)O2,inactive
2,C[C@H](CO)N1C[C@H](C)[C@H](CN(C)Cc2ccc(-c3ccccc3)cc2)Oc2ccc(NS(=O)(=O)c3ccc(Cl)cc3)cc2C1=O,active
3,COc1ccc(CN(C)C[C@@H]2OCCCC[C@H](C)Oc3ccc(NC(=O)Nc4ccc(C(F)(F)F)cc4)cc3C(=O)N([C@H](C)CO)C[C@@H]2C)cc1,active
4,C[C@H](CO)N1C[C@H](C)[C@H](CN(C)Cc2ccc(-c3ccccc3)cc2)Oc2ccc(NC(=O)C3CCCCC3)cc2CC1=O,inactive
5,C[C@H]1CN([C@@H](C)CO)C(=O)CCCn2nncc2CO[C@@H]1CN(C)S(=O)(=O)c1ccc(-n2cccn2)cc1,inactive
6,COc1ccc(S(=O)(=O)Nc2ccc3c(c2)C(=O)N([C@H](C)CO)C[C@H](C)[C@H](CN(C)C(=O)Nc2ccccc2)OCCCC[C@H](C)O3)cc1,inactive
7,Cn1nc(Cn2ccnc2)c2c1CN(CCO)C2,inactive
8,COc1ccc(CN(C)C[C@@H]2Oc3c(NC(=O)Nc4ccc(C(F)(F)F)cc4)cccc3C(=O)N([C@H](C)CO)C[C@H]2C)cc1,active
9,COC(CN(C)C(=O)c1cn(C)c2ccc(S(=O)(=O)N3CCOCC3)cc2c1=O)OC,inactive
10,C[C@@H]1CCCCO[C@H](CN(C)CC2CCCCC2)[C@H](C)CN([C@@H](C)CO)C(=O)c2cc(NC(=O)Nc3ccc(C(F)(F)F)cc3)ccc2O1,active
11,C[C@H](CO)N1C[C@H](C)[C@@H](CN(C)S(=O)(=O)c2cn(C)cn2)OCCCC[C@H](C)Oc2ccc(NC(=O)Nc3ccc(C(F)(F)F)cc3)cc2C1=O,active
12,COc1ccc(cc1)S(=O)(=O)N1CC[C@]2(CC1)CN([C@@H](CO)c1c2c2ccc(cc2n1C)OC)C(=O)CN(C)C,inactive
13,C[C@@H]1CN([C@H](C)CO)C(=O)c2cc(NC(=O)NC3CCCCC3)ccc2O[C@@H]1CN(C)Cc1ccc(C(F)(F)F)cc1,inactive
14,C[C@H](CO)N1C[C@H](C)[C@@H](CN(C)C(=O)C2CCCCC2)Oc2cc(-c3cncnc3)ccc2S1(=O)=O,inactive
15,COc1ccc(S(=O)(=O)N(C)C[C@H]2OCCCC[C@H](C)Oc3ccc(NC(=O)C4CCCCC4)cc3C(=O)N([C@H](C)CO)C[C@@H]2C)cc1,inactive
16,C[C@@H]1CCCCO[C@H](CN(C)S(=O)(=O)c2ccc(Cl)cc2)[C@@H](C)CN([C@H](C)CO)C(=O)c2cc(NC(=O)Nc3ccc(C(F)(F)F)cc3)ccc2O1,active
17,C[C@@H]1CN([C@H](C)CO)C(=O)c2cc(NC(=O)NC3CCCCC3)ccc2O[C@@H](C)CCCCO[C@@H]1CN(C)Cc1ccc2c(c1)OCO2,inactive
18,C[C@H](CO)N1C[C@H](C)[C@@H](CN(C)S(=O)(=O)c2cn(C)cn2)Oc2ccc(NS(=O)(=O)c3ccc(Cl)cc3)cc2CC1=O,inactive
19,Cc1ccc(S(=O)(=O)N(C)C[C@H]2Oc3c(NC(=O)Nc4ccc(C(F)(F)F)cc4)cccc3C(=O)N([C@@H](C)CO)C[C@@H]2C)cc1,inactive
20,C[C@@H]1CN([C@@H](C)CO)C(=O)c2cc(NC(=O)CCC(F)(F)F)ccc2O[C@@H](C)CCCCO[C@H]1CN(C)C(=O)C1CCCCC1,inactive

row,Structure (SMILES),cytotoxicity call
1,Cc1noc(C)c1S(=O)(=O)N(C)C[C@H]1Oc2ccc(NC(=O)Cn3cnnn3)cc2C(=O)N([C@H](C)CO)C[C@H]1C,active
2,CC1(C)C=Cc2c(c3c(c4c(=O)c(-c5ccc(O)c(O)c5)coc24)OC(C)(C)CC3)O1,inactive
3,C[C@@H]1CCCCO[C@H](CN(C)Cc2ccc(C(=O)O)cc2)[C@@H](C)CN([C@@H](C)CO)C(=O)c2cc(NC(=O)Nc3cccc4ccccc34)ccc2O1,inactive
4,O=C(C[C@H]1C[C@H]2c3cc(NC(=O)NC4CCCC4)ccc3O[C@H]2[C@H](CO)O1)NCCN1CCCCC1,inactive
5,C[C@@H]1CCCCO[C@H](CN(C)C(=O)Nc2ccc3c(c2)OCO3)[C@H](C)CN([C@H](C)CO)C(=O)c2cc(NC(=O)c3ccccc3)ccc2O1,inactive
6,C[C@@H]1CN([C@H](C)CO)C(=O)Cc2cc(NC(=O)Nc3ccc(F)cc3)ccc2O[C@@H]1CN(C)CC1CCCCC1,active
7,Cc1ccc(S(=O)(=O)N(C)C[C@H]2Oc3ccc(NS(=O)(=O)c4ccc(F)cc4)cc3CC(=O)N([C@H](C)CO)C[C@H]2C)cc1,inactive
8,O=C(C[C@H]1CC[C@@H](NS(=O)(=O)c2ccc(F)cc2)[C@H](CO)O1)N1CCC(Cc2ccccc2)CC1,inactive
9,Cc1ccc(S(=O)(=O)N[C@@H]2CC[C@@H](CC(=O)N3CCC(Cc4ccccc4)CC3)O[C@H]2CO)cc1,inactive
10,C[C@@H]1CCCCO[C@H](CN(C)CC2CC2)[C@@H](C)CN([C@H](C)CO)C(=O)c2cc(NC(=O)CCC(F)(F)F)ccc2O1,inactive
11,Cc1noc(C)c1NC(=O)Nc1cccc2c1O[C@@H](CN(C)C(=O)Nc1cccc3ccccc13)[C@@H](C)CN([C@@H](C)CO)C2=O,inactive
12,CO/N=[N+](\[O-])NC(C)C,inactive
13,COc1cccc(OC)c1C(=O)O[C@H]1[C@@H]2OC(=O)[C@H](Cc3cccc(Br)c3)C/C=C/C[C@@H](Cc3cccc(Br)c3)C(=O)O[C@H]2[C@@H](OC)O[C@@H]1CO,inactive
14,C[C@H](CO)N1C[C@H](C)[C@H](CN(C)C(=O)c2ccccc2)OCCCC[C@H](C)Oc2ccc(NC(=O)NC3CCCCC3)cc2C1=O,inactive
15,COc1ccc(CN(C)C[C@@H]2OCCCC[C@@H](C)Oc3ccc(NC(=O)c4ccccc4)cc3C(=O)N([C@H](C)CO)C[C@@H]2C)cc1,inactive
16,COc1ccc2c3c([nH]c2c1)[C@H](CO)N(CC1CCCC1)C[C@]13CCN(CC1)C(=O)Nc1cccc(c1)F,inactive
17,CC(=O)N1Cc2cc(C(=O)NCc3cccc(F)c3)nc(-c3cccc(C4=CCCCC4)c3)c2[C@H]1CCO,active
18,COc1ccc(NC(=O)Nc2ccc3c(c2)C(=O)N([C@H](C)CO)C[C@H](C)[C@@H](CN(C)Cc2ccc(Oc4ccccc4)cc2)O3)cc1,inactive
19,C[C@@H]1CN([C@@H](C)CO)C(=O)c2cc(NS(C)(=O)=O)ccc2O[C@@H](C)CCCCO[C@@H]1CN(C)S(=O)(=O)c1cccs1,inactive
20,Cc1noc(C)c1S(=O)(=O)N(C)C[C@@H]1Oc2ccc(NC(=O)Cn3cnnn3)cc2C(=O)N([C@@H](C)CO)C[C@@H]1C,inactive

row,Structure (SMILES),cytotoxicity call
1,O=C(Nc1ccc(Oc2ccc(Cl)cc2)c(Cl)c1)c1cc(I)cc(I)c1O,active
2,C[C@@H]1CCCCO[C@H](CN(C)Cc2ccc3c(c2)OCO3)[C@H](C)CN([C@H](C)CO)C(=O)c2cc(NC(=O)Nc3cccc4ccccc34)ccc2O1,active
3,CCN1CCN(Cc2ccc(C(=O)Nc3ccc(C)c(Oc4ccc5c(c4)CC(=O)N5)c3)cc2C(F)(F)F)CC1,active
4,O=C(C[C@H]1C[C@@H]2c3cc(NS(=O)(=O)c4ccc(F)cc4)ccc3O[C@@H]2[C@H](CO)O1)NC1CCCCC1,inactive
5,O=C(C[C@@H]1C=C[C@@H](NS(=O)(=O)c2ccccc2F)[C@@H](CO)O1)NCCCN1CCOCC1,inactive
6,COc1ccccc1C(=O)Nc1ccc2c(c1)C(=O)N(C)[C@@H]1CC[C@@H](CC(=O)NCc3ccc(Cl)c(Cl)c3)O[C@H]1CO2,active
7,CC(C)NC(=O)Nc1ccc2c(c1)CC(=O)N([C@@H](C)CO)C[C@@H](C)[C@@H](CN(C)Cc1ccc(Oc3ccccc3)cc1)O2,inactive
8,COc1ccc2c(c1)n(CCN)c(=O)n2C(=O)[C@@H]1C[C@H](C)CC[C@H]1C(C)C,active
9,Cc1noc(C)c1NC(=O)Nc1ccc2c(c1)C(=O)N([C@@H](C)CO)C[C@@H](C)[C@H](CN(C)Cc1ccc(Cl)c(Cl)c1)OCCCC[C@H](C)O2,inactive
10,C[C@H]1CN([C@@H](C)CO)C(=O)c2cc(NC(=O)C3CCCCC3)ccc2O[C@H]1CN(C)Cc1ccc(C(=O)Nc2ccccc2N)cc1,inactive
11,C[C@H](NC(=O)[C@@H](Cc1ccc2ccccc2c1)NC(=O)[C@@H](C)N)C(=O)N[C@@H](Cc1c[nH]c2ccccc12)C(=O)N[C@H](Cc1ccccc1)C(=O)N[C@@H](CCCCN)C(N)=O,inactive
12,C[C@@H]1CN([C@@H](C)CO)C(=O)c2cc(NC(=O)CCC(F)(F)F)ccc2O[C@@H](C)CCCCO[C@@H]1CN(C)C(=O)C1CCCCC1,inactive
13,Cc1oc(C(C)(C)C)cc1C(=O)Nc1ccc(C(C)C)cc1,inactive
14,COc1ccc(CN(C)C[C@H]2Oc3ccc(NC(=O)Nc4cccc5ccccc45)cc3CC(=O)N([C@H](C)CO)C[C@H]2C)cc1,active
15,CN1C(=O)c2cc(NC(=O)C3CCOCC3)ccc2OC[C@@H]2O[C@@H](CC(=O)NCc3ccccc3F)CC[C@@H]21,inactive
16,CC[C@H](C)n1ncn(-c2ccc(N3CCN(c4ccc(OC[C@H]5CO[C@](Cn6cncn6)(c6ccc(Cl)cc6Cl)O5)cc4)CC3)cc2)c1=O,active
17,Cc1noc(C)c1NC(=O)N(C)C[C@H]1OCCCC[C@@H](C)Oc2ccc(NC(=O)C3CCCCC3)cc2C(=O)N([C@H](C)CO)C[C@@H]1C,inactive
18,C[C@@H]1CN([C@@H](C)CO)C(=O)c2cc(C#Cc3ccncc3)cnc2O[C@H]1CN(C)C(=O)c1ccccc1F,inactive
19,CCOC(=O)[C@@](C)(N)Cc1ccc(O)c(O)c1,active
20,C[C@H]1CN([C@@H](C)CO)S(=O)(=O)c2ccc(/C=C/c3ccccc3)cc2O[C@@H]1CN(C)C(=O)Nc1cc(F)ccc1F,inactive
